{"source": "PubChem BioAssay (NCATS)", "note": "Several values for one entry are separate records, joined by “and”; a condition that tells them apart may be missing. Identical values can stand only once. Results filed as inconclusive are left out. Activity calls are given as the source filed them. Unless noted, calls come from the whole dose curve; as a rule, active = well fitted activation curve with a large enough effect; inconclusive = small, poorly fitted or top-dose-only effect, or another doubt; inactive = no such curve, though single readings can be large or run the other way."}
{"test": "Cell Proliferation Assay against the TMD8 Cell Line (Caspase readout at 8 hrs) (AID 651713); note: potency is the fitted concentration of half-maximal effect", "conditions": "TMD8 lymphoma cells, caspase activation luminescence; series mostly up to 46.1 µM; caspase activation: at the top concentration", "summary_of_the_method": "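Percent activity derived from Caspase-Glo signal, DMSO set to 0% and bortezomib (9.2 uM final) to 100%. TMD8 cells were exposed to compound for 8 h in RPMI with 5% FBS.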"}
{"smiles": "NC(=O)c1ncn([C@@H]2O[C@H](CO)[C@@H](O)[C@H]2O)c1N", "caspase activation": "2.79% (inactive)"}
{"smiles": "CC(=O)O[C@@]12CO[C@@H]1C[C@H](O)[C@@]1(C)C(=O)[C@H](O)C3=C(C)[C@@H](OC(=O)[C@H](O)[C@@H](NC(=O)OC(C)(C)C)c4ccccc4)C[C@@](O)([C@@H](OC(=O)c4ccccc4)[C@H]21)C3(C)C", "caspase activation": "-7.73% (inactive)"}
{"smiles": "O=C1Nc2ccc(Cl)cc2[C@@](C#CC2CC2)(C(F)(F)F)O1", "Potency": "17.1 µM (active)"}
{"smiles": "Oc1cn2c(n1)Nc1ccc(Cl)c(Cl)c1C2", "caspase activation": "8.19% (inactive)"}
{"test": "qHTS assay for small molecule agonists of the antioxidant response element (ARE) signaling pathway (AID 651741; active = well fitted activation curve with a large enough effect in the signal ratio; the % refers to the signal ratio; note: potency is the fitted concentration of half-maximal effect; for activation: % of control where 0% means no effect)", "conditions": "HepG2 ARE-bla reporter, beta-lactamase FRET ratio, 16 h; series mostly up to 96 µM; activation: at the top concentration", "summary_of_the_method": "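HepG2 ARE-bla cells plated at 2,000 cells/well and incubated 5 h at 37 C/5% CO2 received 23 nL compound in DMSO. After 16 h at 37 C, LiveBLAzer B/G FRET substrate was applied for 2 h at room temperature and fluorescence read.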"}
{"smiles": "NC(=O)N/N=C/c1ccc([N+](=O)[O-])o1", "Potency": "17.2 µM (active) and 21.1 µM (active)"}
{"smiles": "CC12CCC(CC1)C(C)(C)O2", "activation": "4.79% (inactive)"}
{"smiles": "Cc1cccc(Nc2cc(Cl)nc(SCC(=O)O)n2)c1C", "activation": "-8.46% (inactive)"}
{"smiles": "O=C1c2c(O)cccc2Cc2cccc(O)c21", "activation": "6.65% (inactive)"}
{"smiles": "CC1=C(/C=C/C(C)=C/C=C/C(C)=C/C(=O)O)C(C)(C)CCC1", "Potency": "54.5 µM (active)"}
{"smiles": "CC(O)COc1ccccc1", "note": "(configuration not stated)", "activation": "-0.375% (inactive)"}
{"smiles": "Cc1c(O)cccc1C(=O)N[C@@H](CSc1ccccc1)[C@H](O)CN1C[C@H]2CCCC[C@H]2C[C@H]1C(=O)NC(C)(C)C", "Potency": "26.6 µM (active)"}
{"smiles": "CC1(C)[C@@H]2CC[C@@]1(C)C(=O)C2", "activation": "-1.05% (inactive)"}
{"smiles": "CN(C)CCOC(C)(c1ccccc1)c1ccccn1", "note": "(configuration not stated)", "activation": "-0.59% (inactive)"}
{"smiles": "CN(C)CCC=C1c2ccccc2CCc2ccccc21", "activation": "-8.55% (inactive)"}
{"smiles": "C[C@]12C[C@H](O)[C@H]3[C@@H](CCC4=CC(=O)CC[C@@]43C)[C@@H]1CC[C@@H]2C(=O)CO", "activation": "6.53% (inactive)"}
{"smiles": "NCCNCCNCCNCCN", "activation": "2.68% (inactive)"}
{"smiles": "Nc1ccc(S(=O)(=O)Nc2nccs2)cc1", "activation": "6.63% (inactive)"}
{"smiles": "NCCNCCNCCN", "activation": "-0.501% (inactive)"}
{"smiles": "NC(=O)c1ncn([C@@H]2O[C@H](CO)[C@@H](O)[C@H]2O)n1", "activation": "8.7% (inactive)"}
{"smiles": "COc1ccccc1O", "activation": "1.66% (inactive)"}
{"smiles": "CCCCOC(=O)c1ccc(O)cc1", "Potency": "30.6 µM (active)"}
{"smiles": "CCCCCCCCCCCCOS(=O)(=O)O", "activation": "10.5% (inactive)"}
{"smiles": "O=C1O[C@H]([C@@H](O)CO)C(O)=C1O", "Potency": "61.1 µM (active)"}
{"test": "qHTS assay for small molecule activators of the p53 signaling pathway (AID 651743; active = well fitted activation curve with a large enough effect in the signal ratio, not every such curve was filed as active; the % refers to the signal ratio; note: % of control where 0% means no effect)", "conditions": "HCT-116 p53RE-bla, beta-lactamase FRET ratio, 16 h; hits give high values", "summary_of_the_method": "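HCT-116 p53RE-bla, 4,000 cells/well; 5 h settle; cpd/DMSO 16 h, 37 C; LiveBLAzer B/G 2 h RT; fluorescence intensity.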"}
{"smiles": "NC(=O)N/N=C/c1ccc([N+](=O)[O-])o1", "activation": "-0.844% (inactive) and -0.297% (inactive)"}
{"smiles": "CCCCC(CC)COC(=O)c1ccccc1O", "note": "(configuration not stated)", "activation": "0.46% (inactive)"}
{"smiles": "CC12CCC(CC1)C(C)(C)O2", "activation": "-1.89% (inactive)"}
{"smiles": "Cc1cccc(Nc2cc(Cl)nc(SCC(=O)O)n2)c1C", "activation": "4.88% (inactive)"}
{"smiles": "CC(O)CN(CCN(CC(C)O)CC(C)O)CC(C)O", "note": "(configuration not stated)", "activation": "-6.2% (inactive)"}
{"smiles": "O=C1c2c(O)cccc2Cc2cccc(O)c21", "activation": "-1.03% (inactive)"}
{"smiles": "CCOC(=O)c1ccc(O)cc1", "activation": "-7.13% (inactive)"}
{"smiles": "CC1=C(/C=C/C(C)=C/C=C/C(C)=C/C(=O)O)C(C)(C)CCC1", "activation": "1.97% (inactive) and 6.17% (inactive)"}
{"smiles": "CC(O)COc1ccccc1", "note": "(configuration not stated)", "activation": "2.15% (inactive)"}
{"smiles": "Cc1c(O)cccc1C(=O)N[C@@H](CSc1ccccc1)[C@H](O)CN1C[C@H]2CCCC[C@H]2C[C@H]1C(=O)NC(C)(C)C", "activation": "10.5% (inactive)"}
{"smiles": "CC1(C)[C@@H]2CC[C@@]1(C)C(=O)C2", "activation": "0.0082% (inactive)"}
{"smiles": "CN(C)CCOC(C)(c1ccccc1)c1ccccn1", "note": "(configuration not stated)", "activation": "2.16% (inactive)"}
{"smiles": "CN(C)CCC=C1c2ccccc2CCc2ccccc21", "activation": "-8.64% (inactive) and -6.53% (inactive)"}
{"smiles": "C[C@]12C[C@H](O)[C@H]3[C@@H](CCC4=CC(=O)CC[C@@]43C)[C@@H]1CC[C@@H]2C(=O)CO", "activation": "-3.81% (inactive) and -1.82% (inactive)"}
{"smiles": "Cc1cc(CC(=O)O)n(C)c1C(=O)c1ccc(Cl)cc1", "activation": "-3.75% (inactive)"}
{"smiles": "Cc1cc2nc3c(=O)[nH]c(=O)nc-3n(C[C@H](O)[C@H](O)[C@H](O)CO)c2cc1C", "activation": "-9.36% (inactive)"}
{"smiles": "CN(C)CCCN1c2ccccc2CCc2ccccc21", "activation": "-6.39% (inactive)"}
{"smiles": "Nc1ccc(S(=O)(=O)Nc2nccs2)cc1", "activation": "-5.45% (inactive)"}
{"smiles": "C[C@]12CC[C@@H]3c4ccc(O)cc4CC[C@H]3[C@@H]1CCC2=O", "activation": "0.661% (inactive)"}
{"smiles": "COC(=O)C1=C(C)NC(C)=C(C(=O)OC)C1c1ccccc1[N+](=O)[O-]", "activation": "-2.95% (inactive)"}
{"smiles": "NCCNCCNCCN", "activation": "-2.15% (inactive)"}
{"smiles": "CN(C)CCCN1c2ccccc2Sc2ccc(Cl)cc21", "activation": "10.1% (inactive)"}
{"smiles": "CNC(=O)Oc1ccc2c(c1)[C@]1(C)CCN(C)[C@@H]1N2C", "activation": "-2.62% (inactive)"}
{"smiles": "CCCc1c(OCCCCc2nn[nH]n2)ccc(C(C)=O)c1O", "activation": "16.1% (inactive)"}
